# Rows were chosen to be rich in hits. Some 8% of all compounds tested hit in one or more screens of this group.
# HT1080 IDH1KD tx – qHTS for induction of synthetic lethality in tumor cells producing 2HG: qHTS for the HT-1080-IDH1KD cell line | HT-1080 IDH1 knockdown viability, ATP luminescence, 48 h | Potency, µM (doses to about 46.1 µM), without a hit: top-dose activity, negative = toxicity, actives largely listed as cytotoxic | 360,000 compounds, 2% hits | AID 686971, 2013;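 note: 0% = DMSO wells and -100% = cell-free medium wells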
#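 CellTiter-Glo luminescence after 48 h compound exposure at 37 degrees C of IDH1-knockdown HT-1080 cells in 5% FBS RPMI. %Activity scaled between DMSO wells and cell-free media wells, with curves fitted and assigned curve classes.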
# KB-3-1 tox – qHTS assay for MDR1-selective chemotherapeutics: Primary screen using the parental adenocarcinoma cell KB-3-1; 400,000 compounds, 1.4% hits; AID 1347075, 2019; Potency, µM (top dose mostly 46.1 µM), usual class: cytotoxic; KB-3-1 viability, CellTiter-Glo ATP luminescence, 72 h; note: % is set by controls: 0 for no effect and ±100 for the full control effect; nearly all actives have a fitted effect of over 60% in size
#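 Viability of parental KB-3-1 cells, measured by CellTiter-Glo luminescence, followed a 72 h incubation at 37 °C with pinned compounds in phenol-red-free DMEM containing 10% FBS.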
# MCF10A rerep – A quantitative high throughput screen for small molecules that induce DNA re-replication in MCF 10a normal breast cells | 350,000 compounds, 2.9% hits | Potency, µM (highest dose often 46.1 µM), for inactives: at the highest dose activity, positive = re-replication, hits mostly activators | MCF 10A DNA re-replication, Hoechst nuclear intensity, 48 h; note: % of control where 0% means no effect; nearly all actives have a fitted effect of over 50% in size
# HT1080-NT tox – qHTS for induction of synthetic lethality in tumor cells producing 2HG: qHTS for the HT-1080-NT fibrosarcoma cell line; HT-1080-NT fibrosarcoma viability, CellTiter-Glo ATP luminescence, 48 h; Potency, µM (series often up to 46.1 µM), for inactives: at the highest dose activity, negative = less viability, actives largely listed as cytotoxic; 360,000 compounds, 1.6% hits; AID 686970, 2013;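 note: NT is the 2HG producing partner of a matched IDH1 knockdown line; 0% = DMSO-treated cells and -100% = media-only wells without cells; nearly all actives have a fitted effect of over 55% in size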
#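 Fibrosarcoma NT cells, 750 per well in 5% FBS RPMI, were exposed to compound for 48 hours. Viability: CellTiter-Glo luminescence.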
# KB-V1 cytotox – qHTS assay for MDR1-selective chemotherapeutics: Primary screen using the drug-selected MDR subline cells KB-V1; 400,000 compounds, 3.4% hits; Potency, µM (top dose mostly 46.1 µM), most hits filed as cytotoxic; KB-V1 MDR cells viability, CellTiter-Glo, 72 h; note: % is set by controls: 0 for no effect and ±100 for the full control effect; nearly all actives have a fitted effect of over 60% in size
#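 Compound-treated KB-V1 multidrug-resistant cells, 72 h, 37 degrees C; viability by CellTiter-Glo. Fitted qHTS curves give the values.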
# SW480 rerep – A quantitative high throughput screen for small molecules that induce DNA re-replication in SW480 colon adenocarcinoma cells; SW480 DNA re-replication, Hoechst DNA content imaging, 48 h; AID 624297, 2012; 340,000 compounds, 1.8% hits; Potency, µM (highest dose often 46.1 µM), without a hit: top-dose re-replication activation, usual class: activators; note: % of control where 0% means no effect; nearly all actives have a fitted effect of over 55% in size
#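 Quantitative HTS format with DMSO vehicle controls; 48 hr drug incubation at 37 C, then 40 min Hoechst staining and scanning imager measurement at 405 nm excitation.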
# * = called active by the depositor; i = inactive; ? = inconclusive; . = no result shown; [ ] = dose if it differs, or a comment. Calls come from the whole dose curve; as a rule, active = well fitted curve in the direction sought with a large enough effect; inconclusive = small, poorly fitted or top-dose-only effect, or another doubt; inactive = no such curve, though single readings can be large; an effect the other way counts as inactive or inconclusive. Potency is the fitted concentration of half-maximal effect.
SMILES,HT1080 IDH1KD tx,KB-3-1 tox,MCF10A rerep,HT1080-NT tox,KB-V1 cytotox,SW480 rerep
O=C(Nc1ccccc1C(=O)N1CCCCC1)c1nsc2ccccc12,.,i,.,.,i,.
CCOC(=O)c1cnc2c(C)c(Cl)ccc2c1N1CCN(CC)CC1,14.6µM*,i,?,14.6µM*,i,5.3%
C(=C\c1ccnc2ccccc12)/c1ccc2ccccc2n1,.,i,.,.,?,.
COc1cccc(CNC(=O)CSC2=Nc3ccccc3C3=NC(C(C)C)C(=O)N23)c1 (centres undefined),.,i,.,.,i,.
Cc1ccc(C2=NN(S(=O)(=O)c3ccccc3)C(c3ccccc3O)C2)cc1 (centres undefined),?,i,152.5%,18.4µM*,?,6.1%
Cc1ccccc1N=Nc1ccc(O)c2ncccc12,7.31µM*,?,?,?,i,?
Cc1ccc(NC(=S)NN(C)c2cc(C)nc(C)n2)cc1,8.3%,i,1.7%,8.7%,18.4µM*,-1.6%
O=C1/C(=C/c2cccnc2)SC(=S)N1Cc1ccco1,?,13µM*,?,-18.4%,20.6µM*,?
CC(CN(C)C)C(C)(O)Cc1ccc(Cl)cc1 (centres undefined),.,.,5.8%,.,.,-2.8%
Cc1ccc(S(=O)(=O)N2CCN(Cc3cc(=O)n4nc(-c5ccccc5Cl)sc4n3)CC2)cc1,.,i,.,.,i,.
N#C/C(=C\c1ccc(Cl)cc1)c1nc2ncccc2[nH]1,-10.4%[9.24 µM],i,?,?,18.4µM*,?
C=CCNC(=S)N/N=C(\C)c1ccc(OC)cc1,2.2%,i,8.4%,4.5%,i,?
CCc1cnc2c(c1SCC(=O)c1ccc(OC)cc1)c(=O)n(C)c(=O)n2C,.,i,.,.,i,.
Cc1ccc(C)n1-c1cccc(S(=O)(=O)N2CCOCC2)c1,-22.6%,i,18.4µM*,-10.3%,i,?
CCCNC(=O)c1ccccc1NC(=O)c1ccccc1N(C)S(=O)(=O)c1ccccc1,-11.4%,?,?,-2.2%,9.2µM*,?
O=S(=O)(NC1CCCC1)c1ccc(S(=O)(=O)N(Cc2cccs2)CC2CCCO2)cc1 (centres undefined),9.4%,i,5.1%,0.4%,?,13.5%
O=C(CN1CCCCC1)N1CCN(c2ccccc2)CC1,12.2%,i,1.2%,2.5%,i,9.7%
CCOC(=O)/C=C1\CN(Cc2ccc(OC)cc2)S(=O)(=O)c2ccc(C(F)(F)F)cc21,.,i,.,.,?,.
Clc1ccc(SCc2cc(N3CCOCC3)nc(-c3ccccn3)n2)cc1,-17.3%,?,?,-5.8%,?,8.2µM*
COc1ccc(/C=C(\C#N)C(=O)Nc2cc(C)c(Cl)cc2OC)cc1O,3.5%,20.6µM*,?,1.6%,i,10.3µM*
CCCn1c(SCC(=O)Nc2ccccc2OC)nnc1-c1ccco1,18.4µM*,?,6.51µM*,16.4µM*,?,9.2µM*
O=S(=O)(c1cccc(-c2nc3ccccc3s2)c1)N1CCOCC1,-7.2%,?,19.0%,-8.4%,16.4µM*,20.0%

# Screening results (PubChem)
